# Experimental data as given in PubChem BioAssay (EPA / NIEHS).
# “And” between values parts separate entries of the source, which are not always exact repeats. Identical values can stand only once. Results filed as inconclusive are left out. Some compounds were tested as several samples or in several runs, with calls that do not always agree. The source made the active and inactive calls. Rule for the calls: active = hit-call score of the fitted dose curve at least 0.9, where 1 is the maximum; inconclusive = response in the unintended direction; inactive = score below 0.9.
# Read-out: Cytochrome P450 3A4 (Homo sapiens) (UniProt P08684)
# Assay: CLD_CYP3A4_24hr: CellzDirect (CLD) Gene Expression Assay for xenobiotic metabolism (CYP3A4) at 24 hours (AID 2283689)
# Description: CLD_24hr is a cell-based, multiplexed-readout assay that uses hepatocyte, a human liver primary cell, with measurements taken at 24 hours after chemical dosing in a 96-well plate.CLD_CYP3A4_24hr is one of 16 assay component(s) measured or calculated from the CLD_24hr assay. It is designed to make measurements of mRNA induction, a form of inducible reporter, as detected with chemiluminescence signals by Quantitative Nuclease Protection Assay (qNPA) technology.Data from the assay component CLD_CYP3A4_24hr was analyzed at the endpoint, CLD_CYP3A4_24hr, in the positive analysis fitting direction relative to DMSO as the negative control and baseline of activity. Using a type of inducible reporter, gain-of-signal activity can be used to understand changes in the reporter gene as they relate to the gene CYP3A4. Furthermore, this assay endpoint can be referred to as a primary readout. To generalize the intended target to other relatable targets, this assay endpoint is annotated to the cyp intended target family, where subfamily is xenobiotic metabolism.
# Human hepatocyte cultures were treated daily for two consecutive days with fresh dosing solutions containing appropriate concentrations of the 320 ToxCast chemicals (chemical identities were blinded to CellzDirect and other ToxCast collaborators), vehicle control (0.2% DMSO), and positive control inducers as summarized in Table 1. Due to the large number of treatment groups and chemicals examined, the ToxCast chemicals were divided into two groups (spanning two independent cultures of hepatocytes from separate donor preparations (Hu778: ToxCast plates 1 and 2; Hu776: ToxCast plates 3 and 4). Each preparation of human hepatocyte cultures was treated with respective vehicle control, medium only control, set of six positive controls/reference chemicals for the five hepatic receptor pathways, and a subset of eight of the ToxCast chemicals (indoxacarb, pyrithiobac-sodium, norflurazon, cyhalofop-butyl, methomyl, thiram, acetochlor, and propiconazole). These replicate data, coupled with internal replicates designed within the blinded ToxCast chemical library, provided additional data to evaluate interindividual differences between hepatocyte preparations and their potential impact on chemical profiles.Cell morphology and integrity were evaluated using phase-contrast microscopy as an indicator of hepatocyte cell health (Tyson & Green, 1987). Cultures for each treatment group (i.e., media, vehicle [0.2% DMSO], positive control inducers [multiple concentrations], and the ToxCast chemicals [multiple concentrations]) were observed and cell morphology was assessed relative to vehicle control cultures at each harvest time point (0, 6, 24, or 48 h). […] Images were evaluated at the conclusion of the study to assess changes in cell integrity and account for the effects of chemical exposure on uncharacteristic changes in concentration-dependent gene expression profiles. The results from these determinations of apparent cytotoxicity were annotated (yes/no) alongside the corresponding qNPA data for reference.At the conclusion of each treatment period, hepatocyte cultures (96-well) were washed with 1 volume of HBSS, lysed by addition of 25 ul ArrayPlate lysis buffer (HTG, Tucson, AZ), and 70 ul/well of Denaturation Oil, denatured by incubation at 95C for 10 min, and frozen at approximately -70C until analysis by nuclease protection assay (qNPA) (Roberts et al., 2007). For qNPA analysis, cell lysates were thawed at 50C for approximately 30 min, qNPA probes were added, and samples were incubated at 95C for 10 min to begin the detection process by denaturing the target RNA, dissociating the duplexes and secondary structure hybridization. At the conclusion of the hybridization period, S1 nuclease reagent was added to each sample to digest all nonprotected nucleotides at 50C for 60-90 min. […]
# Sequence of Cytochrome P450 3A4 (Homo sapiens) (P08684 whole entry, looked up): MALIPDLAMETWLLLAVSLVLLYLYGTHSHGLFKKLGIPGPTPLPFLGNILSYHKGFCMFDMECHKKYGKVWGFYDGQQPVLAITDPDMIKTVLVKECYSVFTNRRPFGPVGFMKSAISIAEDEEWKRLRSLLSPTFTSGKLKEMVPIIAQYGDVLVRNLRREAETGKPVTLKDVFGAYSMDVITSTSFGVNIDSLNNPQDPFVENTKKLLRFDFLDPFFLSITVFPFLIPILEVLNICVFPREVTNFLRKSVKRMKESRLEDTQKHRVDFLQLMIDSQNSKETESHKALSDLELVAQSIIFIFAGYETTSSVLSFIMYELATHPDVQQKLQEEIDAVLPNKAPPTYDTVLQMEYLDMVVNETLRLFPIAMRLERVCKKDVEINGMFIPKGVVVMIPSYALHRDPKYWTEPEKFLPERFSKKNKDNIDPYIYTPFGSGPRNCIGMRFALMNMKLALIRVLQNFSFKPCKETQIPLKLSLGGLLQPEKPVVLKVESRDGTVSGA
SMILES,AC50,outcome
CCNc1nc(Cl)nc(NC(C)C)n1,20 µM (active),
C=CC1(C)OC(=O)N(c2cc(Cl)cc(Cl)c2)C1=O (stereo not given),,inactive
CCCCNC(=O)n1c(NC(=O)OC)nc2ccccc21,,inactive
CC1=C(C(=O)Nc2ccccc2)SCCO1,6.76 µM (active),
CNC(=O)ON=CC(C)(C)SC,,inactive
CCCN(CCC)c1c([N+](=O)[O-])cc(S(N)(=O)=O)cc1[N+](=O)[O-],11.1 µM (active),
CON(C)C(=O)Nc1ccc(Cl)c(Cl)c1,,inactive
CCCCNC(=O)OCC#CI,,inactive
CCOC(=O)C(Cl)Cc1cc(-n2nc(C)n(C(F)F)c2=O)c(F)cc1Cl (stereo not given),20 µM (active),
CC(C)C1(C)N=C(c2nc3ccccc3cc2C(=O)O)NC1=O (stereo not given),,inactive
COc1nc(C)nc(NC(=O)NS(=O)(=O)c2ccccc2Cl)n1,,inactive
N#CC(CCc1ccc(Cl)cc1)(Cn1cncn1)c1ccccc1 (stereo not given),1.9 µM (active),
COC(=O)C(C)Oc1ccc(Oc2ccc(Cl)cc2Cl)cc1 (stereo not given),5.43 µM (active),inactive
CN(C)C(=S)SSC(=S)N(C)C,,inactive
COc1nc(C)nc(NC(=O)NS(=O)(=O)c2ccccc2CCC(F)(F)F)n1,36.7 µM (active) and 5.29 µM (active),inactive
Cc1ccc(-c2c(Cl)nc(C#N)n2S(=O)(=O)N(C)C)cc1,,inactive
COC(=O)c1ccccc1C(=O)OC,,inactive
CC1COC(Cn2cncn2)(c2ccc(Oc3ccc(Cl)cc3)cc2Cl)O1 (stereo not given),1.9 µM (active),
CC(C)Oc1cc(-n2nc(C(C)(C)C)oc2=O)c(Cl)cc1Cl,1.9 µM (active),

SMILES,AC50,outcome
CCCC1COC(Cn2cncn2)(c2ccc(Cl)cc2Cl)O1 (stereo not given),1.59 µM (active),
CCOc1cc(Oc2ccc(C(F)(F)F)cc2Cl)ccc1[N+](=O)[O-],20 µM (active),
Oc1ccccc1-c1ccccc1,,inactive
CCc1nn(C)c(C(=O)NCc2ccc(C(C)(C)C)cc2)c1Cl,20 µM (active),
O=C(O)c1nc(Cl)ccc1Cl,,inactive
COP(=S)(OC)Oc1nc(Cl)c(Cl)cc1Cl,3.97 µM (active),
Cc1c(F)c(F)c(COC(=O)C2C(/C=C(\Cl)C(F)(F)F)C2(C)C)c(F)c1F (stereo not given),5.74 µM (active),
CCOC(=O)CC(SP(=S)(OC)OC)C(=O)OCC (stereo not given),,inactive
COc1cnc(OC)n2nc(NS(=O)(=O)c3c(OCC(F)F)cccc3C(F)(F)F)nc12,2.42 µM (active),
COc1nc(NC(C)C)nc(NC(C)C)n1,1.9 µM (active),
COC(=O)N(OC)c1ccccc1COc1ccn(-c2ccc(Cl)cc2)n1,3.73 µM (active),
N#Cc1nn(-c2c(Cl)cc(C(F)(F)F)cc2Cl)c(N)c1S(=O)C(F)(F)F (stereo not given),1.89 µM (active),
O=C(O)COc1nc(Cl)c(Cl)cc1Cl,,inactive
CCOP(=S)(OCC)SCn1c(=O)oc2cc(Cl)ccc21,,inactive
Cc1cc(Cl)ccc1OCC(=O)O,,inactive
C#CCOS(=O)OC1CCCCC1Oc1ccc(C(C)(C)C)cc1 (stereo not given),1.89 µM (active),
CCON=C(CC)C1=C(O)CC(c2c(C)cc(C)cc2C)CC1=O (stereo not given),,inactive
OC(c1ccc(Cl)cc1)(c1cncnc1)c1ccccc1Cl (stereo not given),0.542 µM (active),
CCCCOC(=O)c1ccccc1C(=O)OCCCC,,inactive
